Pf growth 96h: Primary qHTS for delayed death inhibitors of the malarial parasite plastid, 96 hour incubation; P. falciparum luciferase reporter growth, 96 h; AID 504834, 2011; Potency, µM (doses to about 28.7 µM), without a hit: at the highest dose activity change, negative = inhibition, actives largely listed as inhibitors; 6.9% of 320,000 active; note: potency is the fitted concentration of half-maximal effect; % is set by controls: 0 for no effect and ±100 for the full control effect
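P. falciparum expressing integrated firefly luciferase grown in erythrocytes (2% hematocrit, 0.05% parasitemia final) with compounds for 96 hours at 37 C, 5% CO2. Growth inhibition read as loss of luminescence after adding luciferase detection reagent.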
Shiga inhibitor: A qHTS for Small Molecule Inhibitors of Shiga Toxin | Vero cells, Shiga toxin protein synthesis inhibition reporter | inhibition, % at 38.7 µM | 9.2% of 290,000 active; in the data active = inhibition mostly above about 28%, no sharp cut-off; inactive = mostly below about 43%; note: 0% is about no effect
Pf growth 48h: Primary qHTS for delayed death inhibitors of the malarial parasite plastid, 48 hour incubation. P. falciparum luciferase growth in erythrocytes, 48 h. Potency, µM (doses to about 28.7 µM), without a hit: top-dose activity change, negative = inhibition, usual class: inhibitors. 5.9% of 310,000 active. AID 504832, 2011; note: potency is the fitted concentration of half-maximal effect; % is set by controls: 0 for no effect and ±100 for the full control effect
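A one-generation exposure of luciferase-tagged malaria parasites in RPMI 1640/Albumax erythrocyte culture, 37 C and 5% CO2. Inhibition is inferred from decreased luminescence after adding detection reagent.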
HCV inhibitor: qHTS Assay for Inhibitors of Hepatitis C Virus (HCV). Huh7.5.1 HCVcc-Cre infection, luciferase reporter, 44 h. Potency, µM (highest dose often 41.8 µM), without a hit: at the highest dose activity change, negative = inhibition, usual class: inhibitors. 3.4% of 340,000 active. AID 651820, 2012; note: potency is the fitted concentration of half-maximal effect; % is set by controls: 0 for no effect and ±100 for the full control effect
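Reporter virus HCVcc-Cre (~0.5 moi) infects cells exposed to compound; seeding density 1,000 cells/well with 4 h settling beforehand. Luminescence, 15 sec read, taken 44 h post-infection following a 15 min RT substrate incubation.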
HCMV antiviral: qHTS Assay for inhibitors of the human cytomegalovirus (HCMV); AID 1259415, 2018; HFF cells, HCMV-luciferase reporter, 72 h; hits give low values; 4.5% of 410,000 active; activity change, negative = inhibition, % at 57.5 µM; in the data active = activity change below about -60%; inconclusive = no clear call, values can overlap the other calls; inactive = above about -39%; note: % is set by controls: 0 for no effect and ±100 for the full control effect
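Compounds were evaluated in HFFs infected with an HCMV luciferase reporter virus (MOI 1 PFU/cell). Luciferase in lysates collected 72 h post infection served as the replication measure.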
Cycloheximide cs: Cycloheximide Counterscreen for Small Molecule Inhibitors of Shiga Toxin; AID 2314, 2010; 12% of 300,000 active; max response, %; cell reporter, cycloheximide protein synthesis inhibition counterscreen; in the data active = max response mostly above about 13%, no sharp cut-off; inactive = mostly below about 14%; note: read at 38.3 µM for the half of the compounds with a filed dose; 0% is about no effect
* = called active by the depositor; i = inactive; ? = inconclusive; . = no result shown; [ ] = dose if it differs, or a comment. An excerpt weighted towards active compounds, which were near 21% of everything screened. Unless noted, calls come from the whole dose curve; as a rule, active = well fitted inhibition curve with a large enough effect; inconclusive = small, poorly fitted or top-dose-only effect, or another doubt; inactive = no such curve, though single readings can be large or run the other way.

SMILES	Pf growth 96h	Shiga inhibitor	Pf growth 48h	HCV inhibitor	HCMV antiviral	Cycloheximide cs
COc1ccc(CN=C2NC(=O)CC(C(=O)Nc3ccc(F)cc3)S2)cc1 (centres undefined)	?	12	-8%	-10%	17	-2
S=C1NC2(CCCCC2)Nc2ccccc21	17%	33	-17%	9%	-25	16*
COc1ccc(CN2CC(=O)N(c3ccc(C)cc3)C2=S)cc1OC	0%	-1	?	1%	21	-2
COC(=O)c1ccc2nc(C(F)(F)F)[nH]c2c1	32%	11	-14%	-10%	-24	17*
CC1(C)CC(NC(=O)c2ccc(Cl)c(S(=O)(=O)N(Cc3ccccc3)c3ccccc3)c2)CC(C)(C)N1	7.4µM*	.	5.2µM*	?	-37	.
COc1ccc(C(=O)C(Nc2ccccc2)C(=O)Nc2ccc3ccccc3c2)cc1 (centres undefined)	.	.	.	.	51	.
C[C@@H](C(=O)Nc1ccc(SC(F)F)cc1)N1C(=O)C2CCCCC2C1=O (some centres undefined)	.	.	.	1%	-9	.
CC12CCC(=O)N1C(C(=O)Nc1nnc(SCc3ccc(F)cc3)s1)CS2 (centres undefined)	-21%	-9	-19%	8%	7	8
CC(C)(C)NC(=O)NC(=O)COc1ccc(Br)cc1Br	265%	136*	236%	-22%	84	90*
CC(C)Cc1nnc(NC(=O)c2ccc([N+](=O)[O-])cc2)s1	47%	23	63%	10%	27	17*
COc1ccc2cc3c(N)c(C(=O)NCc4ccco4)sc3nc2c1	?	42*	-86%	?	29	11
COc1ccc(NC(=O)CN2CCN(CC(=O)Nc3ccc(F)cc3F)CC2)cc1	-6%	30*	14%	1%	0	24*
CC[C@H](C)C(N)C(=O)O (some centres undefined)	.	-4	.	.	.	-2
CC(C)c1nc2ccc(C(=O)Nc3ccccc3F)cc2o1	.	.	.	.	-63*	.
COC(=O)c1ccc(CNC(=O)[C@@H]2CCCN2S(=O)(=O)c2ccccc2F)cc1	.	.	.	1%	0	.
CN(CC(=O)Nc1ccc2c(c1)OCCO2)S(=O)(=O)c1ccc(F)cc1	?	117*	35%	-4%	-2	27*
COc1ccc(NC(=O)c2ccc3c(SCC(=O)O)c4c(nc3c2)CCCC4)cc1Cl	?	5	?	.	8	6
O=C(NCc1ccccc1)C1CCCN1C(=O)Nc1ccccc1[N+](=O)[O-] (centres undefined)	?	-6	17%	6%	19	1
CCc1ccc(C2CC(c3ccc(C)cc3)n3nc(N)nc3N2)cc1 (centres undefined)	.	.	.	18%	39	.
COc1ccc([C@H]2CC(=O)C=C(c3ccc(CNC(=O)OC(C)(C)C)cc3)C2)cc1	5.9µM*	.	12µM*	?	21	.
CN1CCN(c2nc(-c3cccs3)cs2)CC1	47%	61	41%	-23%	11	27*
COc1cccc2cc(C(=O)Nc3ccc(CC(=O)O)cc3)c(=O)oc12	.	.	.	.	-72*	.
COCCCNC(=O)C(=O)NCCCOC(C)C	12µM*	17	3%	?	15	-2
CC1(C)CC(=O)c2cc(OCC(=O)N3CCOCC3)ccc2O1	-14%	-13	-12%	4%	7	-1
O=S1(=O)CC(N2CCCCC2)CN1Cc1cn(Cc2cccc(Cl)c2)nn1 (centres undefined)	.	.	.	.	6	.
SMILES	Pf growth 96h	Shiga inhibitor	Pf growth 48h	HCV inhibitor	HCMV antiviral	Cycloheximide cs
CCc1cc2cc(C)ccc2nc1SCC(=O)N1CC(=O)Nc2ccccc21	5%	-13	?	7.1µM*	?	-1
Cc1nc(N)sc1N=Nc1ccccc1C(F)(F)F	?	112*	-17%	-28%	39	45*
CCN(CC)c1ccc(/C=N/Nc2nc3ccccc3[nH]2)c(O)c1	1.2µM*	100*	.	5.6µM*	-98*	52*
CCOC(=O)C1(CCOC)CCN(Cc2ccccc2-c2ccco2)CC1	?	-4	?	9%	?	0
C/C=C/c1ccc(OCCn2cncn2)c(OC)c1	-8%	-5	21%	-7%	-35	-1
O=C(NNS(=O)(=O)c1ccc(C(=O)NC2CCCC2)cc1)c1ccncc1	-10%	-8	16%	21%	9	-2
CC(C)OC(=O)CSc1nnc(-c2cnccn2)n1-c1ccc(Cl)cc1	15µM*	-12	?	11%	-23	7
N/C(=N\OC(=O)CC1CCCCC1)c1cccnc1	?	14	0%	12%	-27	27*
Cc1nn(Cc2ccccc2)c(C)c1C=C1C(=O)NC(=O)NC1=O	8.3µM*	-6	0%	33%	3	-4
CC(=O)COC(=O)c1cccc(N2C(=O)C3C4C=CC(C4)C3C2=O)c1 (centres undefined)	13µM*	-16	-7%	0%	-7	-6
CCC(C)NC(=O)CCCN1C(=O)CCn2nc(-c3cccn3C)cc21 (centres undefined)	.	.	.	.	9	.
CCOc1ccc(-c2cc(C(=O)N3CCC4(CC3)OCCO4)c3ccccc3n2)cc1	.	.	.	-1%	-2	.
CCCc1noc2c1/C(=N\O)CC(CC(C)SCC)C2 (centres undefined)	0%	19*	?	?	-27	33*
CCSc1ncc(/C=N/Nc2ccc(F)cc2)n1C	?	52*	?	?	107	30*
Cc1cc(=O)[nH]c(NN)n1	9.3µM*	9	?	3%	-8	8
CCOc1ccc(N2C(=O)CC(N3CCN(c4ccccc4OC)CC3)C2=O)cc1 (centres undefined)	2.6µM*	17	2.9µM*	12%	29	1
CCOC(=O)c1ccc(NC(=O)Nc2c[nH]c(=O)[nH]c2=O)cc1	.	.	.	.	-5	.
Cc1nc([N+](=O)[O-])cn1Cc1cccc2ccccc12	21%	-14	10µM*	1%	-10	1
Oc1ccccc1/C=N/Nc1ccccc1	25%	197*	42%	-8%	-8	48*
COc1ccccc1CNC(=O)Cn1c(-c2cccs2)cc2cc(F)ccc21	.	.	.	.	-8	.
O=C(CSc1cccc[n+]1[O-])Nc1cccc(Oc2ccccc2)c1	28%	28	10%	-4%	26	21*
